# Measurements: PubChem BioAssay
# Calls of active or inactive are those of the source.
# What was measured:
# [1] = system: Plasmodium falciparum Sir2 (PF13_0152, Sir2A); assay: Plasmodium falciparum Sir2A binding compounds – biochemical, small-molecule microarray, 635 nm fluorescence, primary screen (AID 1098); conditions: fluorescence 635 nm, higher = more signal;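 also: score merges spot fluorescence intensity with its signal-to-noise ratio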
# [2] = probe aDKK1 binding to arrayed compounds – biochemical, biotinylated probe, 635/667 nm fluorescence, primary screen (AID 1099); conditions: small-molecule microarray, higher = more signal;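 also: score merges 667nm spot fluorescence with signal to noise across triplicate slides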
# [3] = probe aCHRDL2 binding to arrayed compounds – biochemical, biotinylated probe, 635/667 nm fluorescence, primary screen (AID 1100); conditions: small-molecule microarray, higher = more signal
# [4] = change in splice reporter luminescence, either direction, cell-based, HEK293, spliceosome inhibition project, primary screen (AID 1101); conditions: HEK293 splicing luciferase reporter, 24 h, higher = more signal, called active from +8 up or from −8 down;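 also: HEK293 cells carrying a splicing-competent luciferase reporter gene; test concentration not given here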
# [5] = target: Fibroblast growth factor 10 (Homo sapiens) (UniProt O15520); assay: compounds binding fibroblast growth factor 10 – biochemical, small-molecule microarray, 635 nm fluorescence, primary screen (AID 1102); conditions: FGF10 binding, fluorescence 635 nm, higher = more signal
# [6] = system: glycogen synthase kinase-3 (GSK3A per assay name; protocol says GSK3B); assay: compounds binding glycogen synthase kinase-3 – biochemical, small-molecule microarray, 635 nm fluorescence, GSK3A, primary screen (AID 1103); conditions: fluorescence 635 nm, higher = more signal; also: the record names both GSK3A and GSK3B
# [7] = target: Epidermal growth factor receptor (Homo sapiens) (UniProt P00533); assay: compounds binding epidermal growth factor receptor – biochemical, small-molecule microarray, 635 nm fluorescence, primary screen (AID 1104); conditions: EGFR binding, higher = more signal;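 also: score merges 667 nm emission intensity with spot signal to noise over triplicate slides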
# [8] = target: Follistatin-related protein 3 (Homo sapiens) (UniProt O95633); assay: compounds binding follistatin-related protein 3 – biochemical, small-molecule microarray, 635 nm fluorescence, primary screen (AID 1105); conditions: FSTL3 binding, higher = more signal;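 also: score merges emission near 667 nm and signal to noise per printed spot across three slides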
# [9] = target: Dickkopf-related protein 1 (Homo sapiens) (UniProt O94907); assay: small molecules binding DKK1 protein – biochemical, small-molecule microarray, 635 nm fluorescence scan, primary screen (AID 1106); conditions: higher = more signal;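 also: score merges emission near 667 nm with signal to noise over three replicate slides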
# [10] = system: Inhibin beta A chain (activin A); assay: small molecules binding activin A – biochemical, small-molecule microarray, 635 nm fluorescence scan, primary screen (AID 1107); conditions: INHBA, higher = more signal;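 also: mouse activin A protein probed at 4.33 µg/mL on printed slides; score merges bound-protein fluorescence near 667 nm with spot signal-to-noise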
# [11] = system: Human papillomavirus type 1a protein E7 (residues 44-93); assay: small molecules binding HPV E7 44-93 – biochemical, small-molecule microarray, residues 44-93, 635 nm fluorescence, primary screen (AID 1108); conditions: fluorescence 635 nm, higher = more signal;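 also: E7 fragment applied at 1 µg/mL in TBST for 1 h at 4 C; score combines spot fluorescence with its signal to noise ratio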
# [12] = hepatitis C replication reporter changes, two-sided – Huh7 cells, luciferase reporter, HCV replication inhibitor project, primary screen (AID 1109); conditions: Huh7 HCV replicon luciferase reporter, 48 h; higher = more signal;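 also: huh7 hepatoma cells harbouring a luciferase neomycin HCV replicon reporter; luciferase luminescence as measure of HCV replicon replication; test concentration not given here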
# [13] = target: Left-right determination factor 2 (Homo sapiens) (UniProt O00292); assay: small molecules binding LEFTY2 protein – biochemical, small-molecule microarray, 635 nm fluorescence scan, primary screen (AID 1110); conditions: higher = more signal
# [14] = target: Calmodulin-1 (Homo sapiens) (UniProt P0DP23); assay: small molecules binding calmodulin-1 with EGTA – biochemical, small-molecule microarray, Cy5-labelled CALM1, profiling panel (AID 1111); conditions: Cy5-CALM1 binding fluorescence, higher = more signal;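 also: labelled calmodulin applied in Tris saline Tween buffer holding calcium plus EGTA and DTT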
# [15] = target: Calmodulin-1 (Homo sapiens) (UniProt P0DP23); assay: small molecules binding Ca-loaded calmodulin-1 – biochemical, small-molecule microarray, Cy5-labelled CALM1, plus calcium, artefact control for SMM control-protein annotation, profiling panel (AID 1112); conditions: Cy5-CALM1 binding fluorescence, higher = more signal;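 also: score merges spot fluorescence with signal to noise from triplicate slides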
# [16] = probe aWnt5a binding to arrayed compounds – biochemical, biotinylated probe, 635/667 nm fluorescence, primary screen (AID 1113); conditions: small-molecule microarray, higher = more signal;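 also: score merges 667 nm fluorescence intensity with signal-to-noise per printed feature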
# [17] = probe aShh binding to arrayed compounds – biochemical, biotinylated probe, 635/667 nm fluorescence, primary screen (AID 1114); conditions: small-molecule microarray, higher = more signal;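 also: probe is biotin-labelled aShh protein from a stem cell growth factor screen; measures binding of labelled protein to compounds printed on the slide; score merges feature fluorescence at 667 nm with signal-to-noise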
# [18] = probe aNog binding to arrayed compounds – biochemical, biotinylated probe, 635/667 nm fluorescence, primary screen (AID 1115); conditions: small-molecule microarray, higher = more signal;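 also: probe is biotinylated aNog protein used at 0.15 µg/mL for 1 h at 4 C; z-score combines 667 nm fluorescence of each spot with its signal to noise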
# [19] = target: Torsin-1A-interacting protein 1 (Homo sapiens) (UniProt Q5JTV8); assay: compound microarray binding of lysate hLAP1 – cell lysate, small-molecule microarray, COS7 lysate, 635/667 nm fluorescence, primary screen (AID 1116); conditions: 635 nm fluorescence, higher = more signal
# [20] = target: Alpha-bungarotoxin (Bungarus multicinctus) (UniProt P60615); assay: compounds binding labelled alpha-BTX control protein – biochemical, small-molecule microarray, Alexa647 label, 635/667 nm fluorescence, artefact control for SMM control protein annotation, profiling panel (AID 1117); conditions: alpha-BTX-A647 binding fluorescence, higher = more signal
# Sequence of Alpha-bungarotoxin (Bungarus multicinctus) (P60615 whole entry, looked up): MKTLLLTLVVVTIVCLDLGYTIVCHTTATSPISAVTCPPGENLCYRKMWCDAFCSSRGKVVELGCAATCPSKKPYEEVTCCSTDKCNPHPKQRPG
# Sequence of Follistatin-related protein 3 (Homo sapiens) (O95633 whole entry, looked up): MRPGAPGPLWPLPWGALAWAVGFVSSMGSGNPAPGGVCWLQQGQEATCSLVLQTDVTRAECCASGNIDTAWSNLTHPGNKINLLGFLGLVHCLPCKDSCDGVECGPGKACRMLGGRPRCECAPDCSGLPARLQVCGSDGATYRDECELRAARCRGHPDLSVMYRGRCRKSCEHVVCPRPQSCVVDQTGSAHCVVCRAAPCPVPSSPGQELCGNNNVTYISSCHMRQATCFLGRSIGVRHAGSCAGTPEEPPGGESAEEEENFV
# Sequence of Fibroblast growth factor 10 (Homo sapiens) (O15520 whole entry, looked up): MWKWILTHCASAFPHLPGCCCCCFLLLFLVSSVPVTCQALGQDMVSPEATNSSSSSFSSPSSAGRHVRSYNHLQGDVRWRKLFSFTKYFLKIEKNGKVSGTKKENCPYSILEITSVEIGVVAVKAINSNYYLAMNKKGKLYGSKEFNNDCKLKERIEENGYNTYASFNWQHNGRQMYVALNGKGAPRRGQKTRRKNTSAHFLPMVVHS
# Sequence of Left-right determination factor 2 (Homo sapiens) (O00292 whole entry, looked up): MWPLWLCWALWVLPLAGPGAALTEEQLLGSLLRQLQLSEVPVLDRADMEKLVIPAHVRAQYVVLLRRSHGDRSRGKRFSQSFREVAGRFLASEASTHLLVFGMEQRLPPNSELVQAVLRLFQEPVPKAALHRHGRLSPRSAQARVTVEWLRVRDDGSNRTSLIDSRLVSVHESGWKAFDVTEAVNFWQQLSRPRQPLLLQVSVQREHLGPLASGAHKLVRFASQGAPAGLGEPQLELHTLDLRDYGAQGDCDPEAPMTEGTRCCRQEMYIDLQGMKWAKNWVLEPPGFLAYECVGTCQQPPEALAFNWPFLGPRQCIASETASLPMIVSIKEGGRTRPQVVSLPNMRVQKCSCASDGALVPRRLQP
# Sequence of Dickkopf-related protein 1 (Homo sapiens) (O94907 whole entry, looked up): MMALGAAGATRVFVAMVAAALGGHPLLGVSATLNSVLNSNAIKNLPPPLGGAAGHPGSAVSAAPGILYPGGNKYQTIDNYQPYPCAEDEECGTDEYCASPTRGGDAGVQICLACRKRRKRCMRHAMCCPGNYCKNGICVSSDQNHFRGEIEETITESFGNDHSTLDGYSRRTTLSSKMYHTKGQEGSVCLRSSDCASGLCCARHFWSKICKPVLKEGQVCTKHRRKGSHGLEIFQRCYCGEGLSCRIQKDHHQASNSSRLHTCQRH
# Sequence of Torsin-1A-interacting protein 1 (Homo sapiens) (Q5JTV8 whole entry, looked up): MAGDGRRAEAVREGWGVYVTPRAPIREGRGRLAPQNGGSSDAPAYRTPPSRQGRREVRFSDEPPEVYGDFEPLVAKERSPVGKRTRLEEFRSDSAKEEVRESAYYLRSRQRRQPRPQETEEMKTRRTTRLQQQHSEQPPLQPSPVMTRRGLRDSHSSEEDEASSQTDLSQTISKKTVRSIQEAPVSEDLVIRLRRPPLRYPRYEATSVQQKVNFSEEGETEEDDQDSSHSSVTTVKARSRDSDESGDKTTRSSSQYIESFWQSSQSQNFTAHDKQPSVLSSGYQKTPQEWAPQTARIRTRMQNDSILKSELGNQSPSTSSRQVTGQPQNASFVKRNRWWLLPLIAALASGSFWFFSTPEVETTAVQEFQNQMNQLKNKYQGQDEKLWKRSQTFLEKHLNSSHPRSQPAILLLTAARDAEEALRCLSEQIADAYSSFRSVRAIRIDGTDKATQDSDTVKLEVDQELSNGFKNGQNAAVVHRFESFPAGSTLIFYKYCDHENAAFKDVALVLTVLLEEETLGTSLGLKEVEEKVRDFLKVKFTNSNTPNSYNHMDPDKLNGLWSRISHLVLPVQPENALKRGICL
# Sequence of Epidermal growth factor receptor (Homo sapiens) (P00533 whole entry, looked up): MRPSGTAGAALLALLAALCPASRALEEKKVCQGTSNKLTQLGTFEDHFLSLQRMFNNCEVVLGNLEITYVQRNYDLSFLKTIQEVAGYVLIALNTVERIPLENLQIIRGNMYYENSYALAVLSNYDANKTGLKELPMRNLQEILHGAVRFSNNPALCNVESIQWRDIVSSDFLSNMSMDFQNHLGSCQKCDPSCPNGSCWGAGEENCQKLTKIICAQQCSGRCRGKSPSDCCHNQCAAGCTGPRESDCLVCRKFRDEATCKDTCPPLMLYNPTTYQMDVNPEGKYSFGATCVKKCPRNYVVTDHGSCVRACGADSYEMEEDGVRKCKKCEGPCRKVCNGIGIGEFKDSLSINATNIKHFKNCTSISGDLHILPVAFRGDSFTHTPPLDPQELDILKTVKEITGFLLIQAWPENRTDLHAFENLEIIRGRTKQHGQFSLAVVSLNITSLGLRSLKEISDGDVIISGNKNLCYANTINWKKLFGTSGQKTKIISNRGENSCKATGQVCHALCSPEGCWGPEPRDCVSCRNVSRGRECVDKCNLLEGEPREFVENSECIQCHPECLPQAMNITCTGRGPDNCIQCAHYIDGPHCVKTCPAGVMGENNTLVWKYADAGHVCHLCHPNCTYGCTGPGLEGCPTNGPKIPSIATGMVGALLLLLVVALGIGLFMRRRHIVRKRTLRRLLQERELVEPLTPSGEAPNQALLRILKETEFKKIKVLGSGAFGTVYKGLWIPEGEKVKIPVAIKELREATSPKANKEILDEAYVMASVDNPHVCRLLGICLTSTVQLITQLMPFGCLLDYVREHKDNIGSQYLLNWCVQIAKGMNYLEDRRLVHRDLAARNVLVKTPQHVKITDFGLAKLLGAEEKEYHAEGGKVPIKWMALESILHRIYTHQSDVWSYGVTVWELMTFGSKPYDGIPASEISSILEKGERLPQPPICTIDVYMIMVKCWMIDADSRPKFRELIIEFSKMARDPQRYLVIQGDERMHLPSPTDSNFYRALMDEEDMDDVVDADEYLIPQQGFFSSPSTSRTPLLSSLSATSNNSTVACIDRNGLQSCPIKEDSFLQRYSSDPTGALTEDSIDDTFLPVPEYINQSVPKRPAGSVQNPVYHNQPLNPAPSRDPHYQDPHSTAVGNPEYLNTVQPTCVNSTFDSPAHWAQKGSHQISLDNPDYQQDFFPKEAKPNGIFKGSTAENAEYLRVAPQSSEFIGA
SMILES,composite z-score [1],composite z-score [2],composite z-score [3],z-score [4],composite z-score [5],composite z-score [6],composite z-score [7],composite z-score [8],composite z-score [9],composite z-score [10],composite z-score [11],z-score [12],composite z-score [13],composite z-score [14],composite z-score [15],composite z-score [16],composite z-score [17],composite z-score [18],composite z-score [19],composite z-score [20]
C=C(COC)C(=O)CC[C@H](OC(=O)c1ccccc1-c1ccccc1C(=O)O)c1ccc(CO)o1,0.806,-0.416,-0.479,-0.0254 (inactive),1.43,0.645,-0.358,0.451,0.532,1.19,0.544,-0.115,0.27,-0.271,-0.564,-0.128,-0.0553,-0.137,0.77,0.239
CCOC(=O)C1=CCC(c2cccc(Cl)c2)O1 (stereo not given),0.355,0.14,-0.0411,-1.29 (inactive),0.235,0.0617,-0.62,-0.275,-0.504,0.154,0.377,-1.74,0.005,-0.314,-0.571,-0.0492,0.0796,0.59,0.291,-0.383
C=CCOc1ccc([C@@H]2CC=C(C(=O)OCC)[C@H](c3cccc(Br)c3)N2S(=O)(=O)c2ccc(C)cc2)cc1,0.251,0.735,1.04,-0.776 (inactive),0.248,-1.11,-0.0936,0.167,0.644,1.46,-1.07,-1.12,0.179,1.95,0.943,-0.0944,-0.107,-0.54,0.644,1.2
CC1=C2[C@@H](CCc3ccccc3)OB(O)C[C@@H]2[C@@H]2C(=O)C=CC(=O)[C@@H]2C1,0.338,-0.102,-0.48,3.33 (inactive),1.28,0.612,0.309,0.853,0.636,0.729,0.808,-2.13,1.12,0.281,-0.172,0.0101,-0.214,-0.375,0.464,1.2
Cc1ccc(S[C@]2(C(=O)NCc3ccccc3)CC(=O)N(C3Cc4ccccc4C3)[C@@H]2c2ccc(CO)cc2I)cc1,0.976,0.699,0.995,-1.83 (inactive),-0.699,-0.488,-0.807,-0.645,-1.13,0.889,0.241,-1.63,-1.53,-0.733,-0.0933,-0.0896,-0.364,-0.0496,-0.129,1.3
C[C@]12C(=O)N(CCCO)[C@@H]3C(=O)N(c4ccc(Cl)cc4)CC=CC31O[C@@H]1/C=C\CCCOC(=O)C12 (stereo not given in full),1.83,-0.275,0.62,0.158 (inactive),-0.747,-1.07,-0.887,-0.538,-1.01,0.232,-0.202,-0.513,-1.31,-0.887,-0.203,-0.202,-0.0904,0.309,2.33,-0.777
COC(=O)[C@@]1(Cc2ccc(F)cc2)[C@H]2c3cc(C(=O)N(C)C)n(Cc4ccc(C)c(F)c4F)c3C[C@H]2CN1C(=O)c1ccccc1,0.0477,0.871,1.03,-0.509 (inactive),0.158,-0.224,0.558,-0.0326,-0.693,1.39,1.33,-1.34,-0.0601,1.61,0.962,0.0037,0.141,-0.0053,0.692,0.298
O=C1C2C=CC(C(O)c3ccccn3)N(Nc3ccccc3)C2C(=O)N1c1ccccc1 (stereo not given),0.687,0.264,0.5,0.383 (inactive),-0.191,-0.326,-0.441,-0.656,-0.341,0.826,0.132,0.819,-0.136,0.167,-0.0451,-0.0758,-0.291,0.0373,0.529,0.31
CC(C)C[C@@H]1NC(=O)[C@@H]2C[C@H](C(=O)NCCCC[N+](C)(C)C)[C@H](c3cccc(OCCO)c3)N2C1=O,1.66,-0.184,-0.103,-0.44 (inactive),0.59,0.914,0.357,1.31,1.95,0.88,-0.832,-0.604,1.01,-0.863,0.348,-0.0236,0.151,-0.198,1.05,0.324
Cc1ccc(-c2cccc(=O)o2)cc1,-0.466,0.0694,-0.0115,0.613 (inactive),-0.1,-0.39,0.115,0.483,0.184,1.35,-1.01,0.488,0.418,-1.18,-0.802,-0.145,-0.138,0.11,-0.101,-0.391
COC(=O)[C@@]1(Cc2ccc(F)cc2)[C@H]2c3cc(C(=O)N(C)C)n(CCSCCO)c3C[C@H]2CN1C(=O)c1ccccc1,0.74,0.983,1.02,-1.22 (inactive),0.438,0.266,0.168,0.322,-0.0642,0.655,0.0689,-0.663,-0.293,2.32,0.559,-0.0977,0.123,1.6,0.51,0.224
COC(=O)[C@@]1(Cc2ccccc2)[C@H]2c3cc(C(=O)N4CCCC4)n(CCO)c3C[C@H]2CN1C(=O)c1ccccc1,0.346,2.22,1.5,-1.88 (inactive),0.615,0.343,0.414,1.14,0.337,0.305,0.34,-1.02,0.167,2.71,1.07,0.853,0.436,0.922,3.95,1.48
COCCOC(=O)N1C(=O)[C@@]2(c3cc(C#Cc4ccc(OC)cc4)ccc31)[C@H](c1ccc(OCCO)cc1)N1[C@H](c3ccccc3)[C@H](c3ccccc3)OC(=O)[C@H]1[C@@H]2C(N)=O,1.27,0.654,0.608,-0.372 (inactive),1.25,1.32,0.711,1.43,0.853,0.48,1.32,-2.33,0.701,2.09,0.451,-0.0792,0.296,0.683,1.36,2.23
